This is an account of results in PubChem BioAssay.

Test [1] can be described thus: optical density shifts of acrAB sulA E. coli – strain DRC41, OD650, 48 h, E. coli filamentation inducer project, primary screen (AID 1152).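 Also: E. coli MC1000 strain DRC41 lacking acrAB efflux pump and sulA.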 As to conditions: higher = more signal, called active from +8 up or from −8 down.
The nature of test [2]: probe aLefty1 binding on compound microarray – biochemical, small-molecule microarray, 635/667 nm fluorescence, primary screen (AID 1153).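 Also: score merges spot fluorescence with signal-to-noise ratio from the scanned slide images.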 As to conditions: higher = more signal.
Test [3] is described as follows: plasmodial surface anion channel blockers, osmotic lysis – cell-based, P. falciparum Indochina, OD700, 1 h, primary screen (AID 1154). The note with it: P. falciparum Indochina infected RBC osmotic lysis, higher = more signal, called active from +8 up or from −8 down.
Test [4] in a line: plasmodial surface anion channel blockers, osmotic lysis – cell-based, P. falciparum Indochina, OD700, 2 h, primary screen (AID 1155).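 Also: lysis reports solute entry through the parasite surface anion channel PSAC.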 As to conditions: P. falciparum Indochina infected erythrocytes, higher = more signal, called active from +8 up or from −8 down.
A short description of test [5]: changes in parasitized red cell lysis, either direction – P. falciparum Indochina, OD700, 3 h, PSAC antagonist project, primary screen (AID 1156). The note with it: P. falciparum-infected erythrocytes, osmotic lysis, higher = more signal, called active from +8 up or from −8 down.
Test [6] in a line: plasmodial surface anion channel blockers, osmotic lysis – cell-based, P. falciparum Indochina, OD700, 18 h, primary screen (AID 1157). The note with it: P. falciparum Indochina infected erythrocytes, osmotic lysis OD700, 18 h; higher = more signal, called active from +8 up or from −8 down.
A short description of test [7]: S6 kinase pathway phospho-S6 level changes – cell-based, A549, cytoblot, luminescence, serum-stimulated, primary screen (AID 1158).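 Also: serum-stimulated A549 lung adenocarcinoma cells; signal is phosphorylated S6 detected by cytoblot immunostaining with HRP secondary.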 As to conditions: 5 h, higher = more signal.
For test [8], the target named is NADPH oxidase 2 (Homo sapiens) (UniProt P04839). In words: compounds shifting NOX2 Amplex Red fluorescence – cell-based, HEK293-NOX2, PMA-stimulated, NOX inhibitor project, primary screen (AID 1159). Also: test concentration not given here. As to conditions: 45 min, higher = more signal, called active from +8 up or from −8 down.
Sequence of NADPH oxidase 2 (Homo sapiens) (P04839 whole entry, looked up): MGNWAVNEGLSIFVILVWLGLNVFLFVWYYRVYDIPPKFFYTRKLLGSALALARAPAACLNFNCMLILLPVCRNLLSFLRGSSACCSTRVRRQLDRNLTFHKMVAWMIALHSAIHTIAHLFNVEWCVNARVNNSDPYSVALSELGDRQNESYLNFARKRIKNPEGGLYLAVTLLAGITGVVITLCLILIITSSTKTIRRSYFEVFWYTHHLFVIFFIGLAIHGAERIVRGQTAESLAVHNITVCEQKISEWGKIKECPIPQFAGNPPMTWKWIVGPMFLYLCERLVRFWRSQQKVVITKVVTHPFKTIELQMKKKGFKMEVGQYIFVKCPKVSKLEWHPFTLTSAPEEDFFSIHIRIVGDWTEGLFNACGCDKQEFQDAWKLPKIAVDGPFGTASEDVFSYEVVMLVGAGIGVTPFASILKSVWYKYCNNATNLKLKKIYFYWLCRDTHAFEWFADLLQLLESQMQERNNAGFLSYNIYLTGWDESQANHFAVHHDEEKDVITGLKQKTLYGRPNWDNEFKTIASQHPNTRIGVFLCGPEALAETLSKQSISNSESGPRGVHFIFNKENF
Test [9] has as its target NADPH oxidase 4 (Homo sapiens) (UniProt Q9NPH5). In words: compounds shifting NOX4 Amplex Red fluorescence – cell-based, HEK293-NOX4, tetracycline-induced, NOX inhibitor project, primary screen (AID 1160). As to conditions: HEK293-NOX4, Amplex Red H2O2 fluorescence, 45 min; higher = more signal, called active from +8 up or from −8 down.
Test [10] deals with NADPH oxidase 5 (Homo sapiens) (UniProt Q96PH1). In words: compounds shifting NOX5 Amplex Red fluorescence – cell-based, HEK293-NOX5, NOX inhibitor project, primary screen (AID 1161). As to conditions: HEK293-NOX5, ionomycin, 45 min, higher = more signal.
Sequence of NADPH oxidase 5 (Homo sapiens) (Q96PH1 whole entry, looked up): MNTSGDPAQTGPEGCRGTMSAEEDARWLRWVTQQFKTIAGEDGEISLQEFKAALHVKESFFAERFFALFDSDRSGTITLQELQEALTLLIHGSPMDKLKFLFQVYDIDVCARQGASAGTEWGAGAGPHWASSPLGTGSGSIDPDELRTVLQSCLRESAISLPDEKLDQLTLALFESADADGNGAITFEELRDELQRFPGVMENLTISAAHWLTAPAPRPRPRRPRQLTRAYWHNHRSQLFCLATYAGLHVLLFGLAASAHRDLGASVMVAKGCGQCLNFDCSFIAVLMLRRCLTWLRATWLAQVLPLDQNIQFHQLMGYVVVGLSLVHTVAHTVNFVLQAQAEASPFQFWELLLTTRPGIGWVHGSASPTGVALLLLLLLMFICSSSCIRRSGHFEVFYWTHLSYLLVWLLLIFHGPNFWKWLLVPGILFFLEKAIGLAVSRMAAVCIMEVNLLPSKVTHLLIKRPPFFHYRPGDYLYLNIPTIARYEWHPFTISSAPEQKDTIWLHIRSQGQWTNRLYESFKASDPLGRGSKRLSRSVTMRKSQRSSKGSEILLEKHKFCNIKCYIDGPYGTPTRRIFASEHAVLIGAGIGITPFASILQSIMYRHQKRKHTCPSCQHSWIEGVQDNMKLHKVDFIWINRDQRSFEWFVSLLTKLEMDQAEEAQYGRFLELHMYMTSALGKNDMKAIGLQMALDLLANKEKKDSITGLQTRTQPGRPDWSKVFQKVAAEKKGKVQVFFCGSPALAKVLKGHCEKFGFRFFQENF
The nature of test [11]: compound effects on lung adenocarcinoma cell viability – A549, calcein-AM fluorescence, 48 h, basal, profiling panel (AID 1162). Also: test concentration not given here. As to conditions: higher = more signal.
Test [12] is described as follows: compound effects on differentiated 3T3-L1 adipocyte viability – cell-based, 3T3-L1 adipocytes, calcein-AM fluorescence, 48 h, basal, profiling panel (AID 1163). Also: test concentration not given here. As to conditions: 3T3-L1 adipocytes viability, higher = more signal.
A short description of test [13]: compound effects on hepatocellular carcinoma cell viability – HepG2, calcein-AM fluorescence, 48 h, basal, profiling panel (AID 1164). Also: test concentration not given here. As to conditions: higher = more signal.
Test [14] is described as follows: compound effects on multiple myeloma cell viability – MM1S, calcein-AM fluorescence, 48 h, basal, profiling panel (AID 1165). Also: test concentration not given here. As to conditions: higher = more signal.
Test [15] is described as follows: calcein-AM signal in unstimulated myeloma cells – cell-based, calcein-AM fluorescence, 48 h, PK04 Diversity Set, profiling panel (AID 1166).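 Also: cells grown under basal conditions without added stimulus; test concentration not given here.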 As to conditions: RPMI8226 myeloma viability, higher = more signal.
Test [16] is described as follows: JC-1 mitochondrial signal, unstimulated HepG2 cells – cell-based, JC-1 fluorescence, 24 h, 100 nL compound, profiling panel (AID 1167). Also: test concentration not given here. As to conditions: HepG2 mitochondrial potential, higher = more signal.
Test [17] in a line: JC-1 mitochondrial signal, unstimulated adipocytes – cell-based, JC-1 fluorescence, 3T3-L1 adipocytes, 24 h, 100 nL compound, profiling panel (AID 1168). Also: test concentration not given here. As to conditions: JC-1 mitochondrial fluorescence, higher = more signal, called active from +8 up or from −8 down.
Test [18] in a line: JC-1 mitochondrial signal, unstimulated myeloma cells – cell-based, JC-1 fluorescence, RPMI8226, 24 h, 100 nL compound, profiling panel (AID 1169). Also: test concentration not given here. The note with it: JC-1 mitochondrial potential fluorescence, higher = more signal.
The nature of test [19]: JC-1 mitochondrial signal, unstimulated MM1S myeloma – cell-based, JC-1 fluorescence, 24 h, 100 nL compound, profiling panel (AID 1170). Also: test concentration not given here. The note with it: MM1S mitochondrial potential, higher = more signal.
Test [20] can be described thus: resazurin metabolic signal in A549 cells – cell-based, resazurin fluorescence, 24 h, PK04 Diversity Set, profiling panel (AID 1171). Also: test concentration not given here. As to conditions: A549 viability, higher = more signal, called active from +8 up or from −8 down.

Active and inactive are the calls of the source.

Sequence of NADPH oxidase 4 (Homo sapiens) (Q9NPH5 whole entry, looked up): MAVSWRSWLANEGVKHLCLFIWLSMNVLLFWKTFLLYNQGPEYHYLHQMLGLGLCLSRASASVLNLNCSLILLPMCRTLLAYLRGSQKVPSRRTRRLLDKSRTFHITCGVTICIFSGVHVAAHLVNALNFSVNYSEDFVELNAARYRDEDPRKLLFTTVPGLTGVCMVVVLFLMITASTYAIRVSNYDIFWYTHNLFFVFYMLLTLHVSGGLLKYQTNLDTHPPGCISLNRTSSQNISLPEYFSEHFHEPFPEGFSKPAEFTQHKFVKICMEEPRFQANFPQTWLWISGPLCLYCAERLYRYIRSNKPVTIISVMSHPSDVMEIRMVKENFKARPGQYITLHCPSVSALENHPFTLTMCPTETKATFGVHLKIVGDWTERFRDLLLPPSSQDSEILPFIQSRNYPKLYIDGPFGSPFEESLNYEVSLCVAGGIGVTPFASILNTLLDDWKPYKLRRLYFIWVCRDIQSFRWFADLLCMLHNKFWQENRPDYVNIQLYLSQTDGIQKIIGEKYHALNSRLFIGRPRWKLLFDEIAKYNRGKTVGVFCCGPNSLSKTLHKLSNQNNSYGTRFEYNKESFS

For `O=C1C2C=CC(C(O)CCc3ccccc3)N(Nc3ccccc3F)C2C(=O)N1c1ccccc1` (stereo not given), the z-score in test [1] was -0.383 (inactive); in [3], 1.87 (inactive); in test [4] it was 1.15 (inactive); in test [5], 0.517 (inactive); in test [6], 0.807 (inactive); in test [7] it was -0.638. Moreover, the z-score is 0.236 (inactive) in test [8]; -0.452 (inactive) in test [9]; -0.449 in test [10]; -0.804 in test [11]; 0.255 in [12]; -0.31 in test [13]. The z-score in [14] was 0.596; in [15] it was -1.46; in test [16], -0.257; in [17], 0.377 (inactive); in test [18] it was -0.448; in [19], -0.515. In addition, the z-score in test [20] was 0.387 (inactive). Also, in test [2], the composite z-score was -0.322.

With `COc1cc2c(cc1O)C(c1cccs1)N(C)CC2` (stereo not given), the z-score is 0.158 (inactive) in test [1]; 4.23 (inactive) in test [3]; 1.17 (inactive) in test [4]; -0.0863 (inactive) in [5]; 0.352 (inactive) in test [6]; -0.331 in [7]. The z-score was -4.66 (inactive) in test [8]; -2.71 (inactive) in test [9]; -2.33 in [10]; -0.416 in [11]; -0.344 in test [12]; 0.448 in test [13]. The z-score in test [14] was 0.405; in test [15], 0.586; in test [16], -1.13; in test [17] it was -0.0427 (inactive); in test [18], -0.0651; in [19], -1.06. For the same compound, the z-score in test [20] is -0.568 (inactive). The composite z-score in [2] was -0.103.

In the case of `COc1ccc([Si](C)(C)[C@@H]2[C@@H](CC(=O)N3CCC[C@H]3CO)O[C@]3(C(=O)N(c4ccccc4)c4ccccc43)[C@H]2C)cc1`, the z-score in test [1] was 2.66 (inactive); in [3] it was 0.616 (inactive); in test [4] it was -0.748 (inactive); in test [5], 1.1 (inactive); in test [6], -1.44 (inactive); in test [7], 0.499. Moreover, the z-score is 2.54 (inactive) in test [8]; 1.74 (inactive) in test [9]; 2.4 in test [10]; 1.61 in [11]; 0.93 in test [12]; -0.259 in test [13]. The z-score in test [14] was -0.011; in [15] it was 0.17; in test [16], 1.29; in test [17], -0.181 (inactive); in [18] it was -0.277; in test [19], -0.544. In addition, in test [20], the z-score was 1.13 (inactive). In [2], this compound had a composite z-score of -0.0718.

`C=CCC(OC(C)=O)[C@@H]1[C@@H](N(Cc2cccc3ccccc23)C(=O)c2ccc(-c3ccccc3)cc2)c2cc(OCCCO)ccc2N1C(=O)c1ccc2ccccc2c1` (stereo not given in full): the z-score in test [1] is -0.495 (inactive); in test [3], 0.135 (inactive); in test [4], 0.396 (inactive); in test [5], -0.182 (inactive); in test [6] it was 0.0644 (inactive); in test [7] it was 0.174. Besides, the z-score was -0.608 (inactive) in [8]; 0.624 (inactive) in test [9]; -0.535 in test [10]; -0.525 in test [11]; -0.526 in test [12]; -0.62 in test [13]. Besides, the z-score was 0.279 in [14]; -0.494 in [15]; 1.62 in test [16]; -0.693 (inactive) in test [17]; -0.011 in test [18]; -0.000791 in test [19]. In addition, in [20], the z-score is 1.09 (inactive). The compound further had a composite z-score in test [2] of 0.0153.

Turning to `C=C(COC)/C(=C/C[C@@H](OC(=O)c1ccncc1)c1ccc(CO)o1)c1cc(C(=O)OC)ccc1OC`, the z-score in test [1] is 0.855 (inactive); in test [3], 3.87 (inactive); in test [4], 0.453 (inactive); in [5] it was 1.57 (inactive); in test [6] it was 0.308 (inactive); in test [7] it was 0.934. Further, the z-score in test [8] was -0.631 (inactive); in test [9], -0.124 (inactive); in [10], -0.495; in [11] it was 0.27; in [12], -0.766; in [13], 0.466. For the same compound, the z-score in test [14] was -0.761; in test [15] it was -0.27; in [16] it was 0.232; in test [17] it was -0.478 (inactive); in [18], -0.277; in test [19], -1.28. Besides, in test [20], the z-score is 0.386 (inactive). The composite z-score in test [2] stood at 0.062.

In the case of `CC(CO)N1C(=O)[C@@H]2C3C(=O)OCCC/C=C\[C@H]3OC23C=CCN(C(C)(C)C)C(=O)[C@@H]13` (stereo not given in full), the z-score in [1] was 0.458 (inactive); in [3], 0.943 (inactive); in test [4], 0.752 (inactive); in test [5], 2.51 (inactive); in test [6], 0.477 (inactive); in test [7] it was -0.0054. Further, the z-score in [8] is 0.89 (inactive); in test [9], -0.437 (inactive); in test [10], 0.886; in [11] it was -0.241; in [12], -0.557; in [13], 0.775. The z-score in test [14] was 1.41; in [15], 0.995; in [16], 0.285; in [17] it was 0.521 (inactive); in test [18] it was -0.458; in [19] it was -1.26. Besides, the z-score in test [20] was -0.717 (inactive). This compound yielded a composite z-score in test [2] of -0.0984.

As to `COC(=O)[C@]1(CCC(=O)OC(C)(C)C)N=C(c2ccc(OCCCO)cc2)O[C@@H]1c1ccccc1CN=[N+]=[N-]`, the z-score in test [1] is -1.68 (inactive); in test [3] it was 30.3 (active); in test [4] it was 28.3 (active); in test [5], -0.615 (inactive); in test [6], 5.71 (inactive); in test [7], -0.0021. For the same compound, the z-score was -3.48 (inactive) in test [8]; -1.72 (inactive) in [9]; -2.41 in test [10]; -2.13 in test [11]; -0.354 in test [12]; -3.03 in test [13]. For the same compound, the z-score in [14] is -3.55; in [15] it was -3.95; in test [16], -1.93; in test [17], -0.718 (inactive); in test [18], -1.16; in [19], -2.7. For the same compound, the z-score in test [20] was -2.22 (inactive). The compound also returned a composite z-score in test [2] of 0.235.

With `COCCOC(=O)N1C(=O)[C@@]2(c3ccccc31)[C@H](c1ccccc1OCCO)N1[C@H](c3ccccc3)[C@H](c3ccccc3)OC(=O)[C@H]1[C@@H]2C(=O)N1CCN(c2ncccn2)CC1`, the z-score in test [1] was -0.102 (inactive); in test [3] it was 4.19 (inactive); in test [4], 2.16 (inactive); in test [5] it was 0.98 (inactive); in test [6], 1.49 (inactive); in test [7], -0.248. In addition, the z-score in test [8] is -0.652 (inactive); in [9] it was -0.44 (inactive); in [10] it was 0.183; in [11], -0.588; in [12] it was -0.678; in test [13], -0.478. Besides, the z-score in [14] was -1.7; in [15], -0.949; in test [16] it was 0.323; in test [17] it was 0.665 (inactive); in test [18] it was -0.929; in test [19], -1.36. Further, the z-score in [20] is -1.05 (inactive). The compound further registered a composite z-score in [2] of 0.0402.

`CN(C)CCCCCCNC(=O)[C@@H]1C[C@@H]2C(=O)N[C@@H](Cc3ccccc3)C(=O)N2[C@@H]1c1ccc(O)cc1`: the z-score in [1] was -0.0959 (inactive); in test [3], 1.85 (inactive); in [4] it was 0.596 (inactive); in [5] it was 2.42 (inactive); in [6], 0.228 (inactive); in test [7], 0.594. Besides, the z-score is -0.745 (inactive) in test [8]; 0.262 (inactive) in test [9]; -0.632 in test [10]; -0.58 in test [11]; 0.502 in test [12]; -0.948 in test [13]. The z-score in test [14] was -1.45; in test [15] it was -0.571; in test [16], -1.15; in [17], -1.42 (inactive); in test [18], -0.00023; in test [19], 0.0429. Further, the z-score in [20] was -1.03 (inactive). Besides, the composite z-score in test [2] turned out to be 0.378.
